Test results: the supplement of paper PMC10849652
The full data set covers some 8,800 targets. This sample favours those with a hit. About 0.5% of all pairs of compound and target were hits. A number with no mark means an inactive call.

Key:
Test in all cases: log2 fold change, soluble protein after heating vs DMSO (PISA); higher = thermal stabilisation; K562 lysate, 10 uM; active = over 0.2 and 3.5 SD of the protein, either way, in both replicates (recomputed)
vemurafenib = compound: CCCS(=O)(=O)Nc1ccc(F)c(C(=O)c2c[nH]c3ncc(-c4ccc(Cl)cc4)cc23)c1F [vemurafenib]
How it was run: (§1)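 Pellets of K562 cells were dounce-homogenised in PBS pH 7.4 with 1 mM MgCl2, and the crude extract was held at 1 mg/mL protein for a 30 min treatment with 10 μM compound. Aliquots were heated for 3 min over 48°C-58°C and pooled before NP-40 was added to 0.5% at 4°C. The supernatant from 21,000xg for 90 min was quantified by TMTpro 16plex LC-MS/MS with channel sums equalised. Values are reported from duplicates as log-two fold change in thermal stability relative to solvent controls.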

[1] = compound: CCCS(=O)(=O)Nc1ccc(F)c(C(=O)c2c[nH]c3ncc(Cl)cc23)c1F
How it was run: as §1

barasertib = compound: CCN(CCCOc1ccc2c(Nc3cc(CC(=O)Nc4cccc(F)c4)[nH]n3)ncnc2c1)CCOP(=O)(O)O [barasertib]
How it was run: as §1

[2] = compound: CC[C@@H]1C(=O)N(C)c2cnc(Nc3ccc(C(=O)NC4CCN(C)CC4)cc3OC)nc2N1C1CCCC1
How it was run: as §1

volasertib = compound: CC[C@@H]1C(=O)N(C)c2cnc(Nc3ccc(C(=O)N[C@H]4CC[C@H](N5CCN(CC6CC6)CC5)CC4)cc3OC)nc2N1C(C)C [volasertib]
How it was run: as §1

[3] = compound: CCn1c(C(=O)N(C2CC2)C2CC2)cc2c3c(ncn3C)c(Nc3cc(C)n(C)n3)nc21
How it was run: as §1

[4] = compound: CCn1cc(-c2ccnc3[nH]c(-c4cccc(CN(C)C)c4)cc23)c(-c2ccc(NC(=O)N(C)C)cc2)n1
How it was run: as §1

[5] = compound: CN1CCC(CNc2ccc3ncc(-c4cccc(OC(F)(F)F)c4)n3n2)CC1
How it was run: as §1

saracatinib = compound: CN1CCN(CCOc2cc(OC3CCOCC3)c3c(Nc4c(Cl)ccc5c4OCO5)ncnc3c2)CC1 [saracatinib]
How it was run: as §1

sotrastaurin = compound: CN1CCN(c2nc(C3=C(c4c[nH]c5ccccc45)C(=O)NC3=O)c3ccccc3n2)CC1 [sotrastaurin]
How it was run: as §1

alvocidib = compound: CN1CC[C@H](c2c(O)cc(O)c3c(=O)cc(-c4ccccc4Cl)oc23)[C@H](O)C1 [alvocidib]
How it was run: as §1

Tubastatin A = compound: CN1CCc2c(c3ccccc3n2Cc2ccc(C(=O)NO)cc2)C1 [Tubastatin A]
How it was run: as §1

[6] = compound: CNC(=O)C1=CC=CC=C1NC2=NC(=NC=C2Cl)NC3=C(C=C(C=C3)N4CCOCC4)OC
How it was run: as §1

defactinib = compound: CNC(=O)c1ccc(Nc2ncc(C(F)(F)F)c(NCc3nccnc3N(C)S(C)(=O)=O)n2)cc1 [defactinib]
How it was run: as §1

[7] = compound: CNc1nc(-c2ccc3c(N)n[nH]c3c2)cc(N2C[C@@H](C(=O)NC3CCCCC3)CC[C@H]2C)n1
How it was run: as §1

encorafenib = compound: COC(=O)N[C@@H](C)CNc1nccc(-c2cn(C(C)C)nc2-c2cc(Cl)cc(NS(C)(=O)=O)c2F)n1 [encorafenib]
How it was run: as §1

[8] = compound: COC(=O)[C@H](CCSC)NC(=O)C1=C(C=C(C=C1)NC[C@H](CS)N)C2=CC=CC=C2
How it was run: as §1

alisertib = compound: COc1cc(Nc2ncc3c(n2)-c2ccc(Cl)cc2C(c2c(F)cccc2OC)=NC3)ccc1C(=O)O [alisertib]
How it was run: as §1

[9] = compound: COc1cc2nc(-c3cc(F)ccc3O)nc(N[C@@H]3CNC[C@H]3C(C)(C)O)c2cc1OC
How it was run: as §1

gefitinib = compound: COc1cc2ncnc(Nc3ccc(F)c(Cl)c3)c2cc1OCCCN1CCOCC1 [gefitinib]
How it was run: as §1

Sequence of UniProt P53805 (P53805 whole entry, looked up): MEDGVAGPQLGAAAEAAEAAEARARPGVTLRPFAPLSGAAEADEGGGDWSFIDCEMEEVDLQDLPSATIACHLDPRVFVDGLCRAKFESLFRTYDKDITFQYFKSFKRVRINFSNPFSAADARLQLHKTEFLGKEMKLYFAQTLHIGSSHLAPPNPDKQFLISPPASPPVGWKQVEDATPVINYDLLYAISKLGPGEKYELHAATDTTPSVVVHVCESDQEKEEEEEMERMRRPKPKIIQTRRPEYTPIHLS
Sequence of UniProt Q53S08 (Q53S08 whole entry, looked up): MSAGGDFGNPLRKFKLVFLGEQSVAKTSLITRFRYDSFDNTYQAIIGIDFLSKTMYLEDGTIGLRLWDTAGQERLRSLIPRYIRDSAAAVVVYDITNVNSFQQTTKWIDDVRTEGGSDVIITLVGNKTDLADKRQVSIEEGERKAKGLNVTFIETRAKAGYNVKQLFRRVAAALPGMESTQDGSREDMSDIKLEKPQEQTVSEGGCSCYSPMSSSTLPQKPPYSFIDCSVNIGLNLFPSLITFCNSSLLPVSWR
Sequence of UniProt Q9BTD8 (Q9BTD8 whole entry, looked up): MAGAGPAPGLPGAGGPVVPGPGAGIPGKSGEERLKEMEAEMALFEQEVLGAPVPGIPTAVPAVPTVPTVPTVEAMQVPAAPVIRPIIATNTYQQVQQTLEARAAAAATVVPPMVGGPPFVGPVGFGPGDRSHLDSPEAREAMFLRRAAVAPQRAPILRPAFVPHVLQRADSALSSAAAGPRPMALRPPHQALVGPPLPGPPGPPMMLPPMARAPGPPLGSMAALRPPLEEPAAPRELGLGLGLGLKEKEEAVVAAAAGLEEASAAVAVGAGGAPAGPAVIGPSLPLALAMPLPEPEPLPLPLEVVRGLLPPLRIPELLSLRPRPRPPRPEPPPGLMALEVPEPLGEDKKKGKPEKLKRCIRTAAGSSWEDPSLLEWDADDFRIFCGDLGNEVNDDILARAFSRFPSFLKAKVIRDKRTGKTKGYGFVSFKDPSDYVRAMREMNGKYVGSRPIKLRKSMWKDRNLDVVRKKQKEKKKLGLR
Sequence of UniProt P52756 (P52756 whole entry, looked up): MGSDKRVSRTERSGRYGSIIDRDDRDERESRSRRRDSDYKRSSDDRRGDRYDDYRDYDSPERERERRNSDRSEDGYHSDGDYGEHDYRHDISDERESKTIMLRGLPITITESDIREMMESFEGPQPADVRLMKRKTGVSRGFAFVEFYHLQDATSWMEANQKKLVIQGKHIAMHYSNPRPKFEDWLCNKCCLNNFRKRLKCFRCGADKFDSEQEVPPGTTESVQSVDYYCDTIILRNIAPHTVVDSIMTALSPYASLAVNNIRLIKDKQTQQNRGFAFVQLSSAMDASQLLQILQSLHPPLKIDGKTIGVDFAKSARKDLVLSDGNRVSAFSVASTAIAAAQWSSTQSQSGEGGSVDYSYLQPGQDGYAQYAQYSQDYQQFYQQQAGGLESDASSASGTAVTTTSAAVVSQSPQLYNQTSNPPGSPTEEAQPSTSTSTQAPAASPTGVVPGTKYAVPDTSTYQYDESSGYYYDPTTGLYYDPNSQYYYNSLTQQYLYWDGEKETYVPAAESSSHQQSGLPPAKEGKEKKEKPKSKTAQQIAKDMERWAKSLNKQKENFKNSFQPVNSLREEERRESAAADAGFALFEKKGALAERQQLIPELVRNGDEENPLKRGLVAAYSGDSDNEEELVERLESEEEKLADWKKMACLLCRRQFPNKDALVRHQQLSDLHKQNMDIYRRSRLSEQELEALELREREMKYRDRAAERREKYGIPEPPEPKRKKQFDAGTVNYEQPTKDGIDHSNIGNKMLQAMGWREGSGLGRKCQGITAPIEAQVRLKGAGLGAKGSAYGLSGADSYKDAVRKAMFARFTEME
Sequence of UniProt Q92878 (Q92878 whole entry, looked up): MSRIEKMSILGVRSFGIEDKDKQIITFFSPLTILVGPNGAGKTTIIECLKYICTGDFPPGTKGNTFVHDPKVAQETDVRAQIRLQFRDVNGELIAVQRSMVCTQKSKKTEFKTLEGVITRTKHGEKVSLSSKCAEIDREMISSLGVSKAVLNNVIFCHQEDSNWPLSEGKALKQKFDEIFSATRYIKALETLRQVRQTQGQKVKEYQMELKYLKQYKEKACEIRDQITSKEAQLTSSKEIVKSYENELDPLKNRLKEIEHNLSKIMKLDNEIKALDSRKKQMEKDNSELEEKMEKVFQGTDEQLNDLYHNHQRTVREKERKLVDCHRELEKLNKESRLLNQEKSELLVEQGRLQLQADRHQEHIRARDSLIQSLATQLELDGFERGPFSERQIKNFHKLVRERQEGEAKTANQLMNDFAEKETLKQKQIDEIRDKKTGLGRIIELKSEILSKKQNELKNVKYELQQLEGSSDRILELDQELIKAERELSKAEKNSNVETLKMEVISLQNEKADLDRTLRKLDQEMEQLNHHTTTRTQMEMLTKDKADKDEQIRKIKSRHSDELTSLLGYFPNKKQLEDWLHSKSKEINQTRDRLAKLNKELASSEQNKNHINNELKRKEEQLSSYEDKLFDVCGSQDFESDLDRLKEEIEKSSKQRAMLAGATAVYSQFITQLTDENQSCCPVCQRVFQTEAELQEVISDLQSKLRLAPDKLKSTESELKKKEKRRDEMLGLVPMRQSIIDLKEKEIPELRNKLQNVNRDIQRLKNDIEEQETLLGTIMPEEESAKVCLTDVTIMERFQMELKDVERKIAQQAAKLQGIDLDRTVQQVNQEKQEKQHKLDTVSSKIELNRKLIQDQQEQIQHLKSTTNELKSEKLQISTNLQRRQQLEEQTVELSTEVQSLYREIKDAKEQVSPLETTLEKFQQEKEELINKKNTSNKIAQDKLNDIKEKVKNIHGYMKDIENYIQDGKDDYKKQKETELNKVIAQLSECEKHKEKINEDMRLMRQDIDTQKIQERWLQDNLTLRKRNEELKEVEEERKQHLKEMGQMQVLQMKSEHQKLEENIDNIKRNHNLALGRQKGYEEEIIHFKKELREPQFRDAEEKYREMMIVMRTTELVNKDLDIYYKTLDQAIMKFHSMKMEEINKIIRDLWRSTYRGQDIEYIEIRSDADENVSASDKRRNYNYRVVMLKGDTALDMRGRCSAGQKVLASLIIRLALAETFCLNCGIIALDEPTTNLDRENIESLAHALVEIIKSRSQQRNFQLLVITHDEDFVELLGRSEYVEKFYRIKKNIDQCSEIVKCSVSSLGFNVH
Sequence of UniProt Q8NBX0 (Q8NBX0 whole entry, looked up): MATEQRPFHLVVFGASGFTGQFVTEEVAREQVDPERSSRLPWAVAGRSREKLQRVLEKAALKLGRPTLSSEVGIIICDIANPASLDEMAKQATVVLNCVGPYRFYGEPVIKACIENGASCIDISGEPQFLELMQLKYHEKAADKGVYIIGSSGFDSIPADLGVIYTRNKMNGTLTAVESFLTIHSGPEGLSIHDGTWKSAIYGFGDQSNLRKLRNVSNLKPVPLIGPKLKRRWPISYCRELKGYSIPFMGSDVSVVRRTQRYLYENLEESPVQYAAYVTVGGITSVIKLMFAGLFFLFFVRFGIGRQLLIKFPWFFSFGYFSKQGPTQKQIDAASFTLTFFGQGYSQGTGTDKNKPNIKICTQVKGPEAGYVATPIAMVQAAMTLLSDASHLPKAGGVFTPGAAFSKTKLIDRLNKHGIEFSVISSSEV
Sequence of UniProt P28702 (P28702 whole entry, looked up): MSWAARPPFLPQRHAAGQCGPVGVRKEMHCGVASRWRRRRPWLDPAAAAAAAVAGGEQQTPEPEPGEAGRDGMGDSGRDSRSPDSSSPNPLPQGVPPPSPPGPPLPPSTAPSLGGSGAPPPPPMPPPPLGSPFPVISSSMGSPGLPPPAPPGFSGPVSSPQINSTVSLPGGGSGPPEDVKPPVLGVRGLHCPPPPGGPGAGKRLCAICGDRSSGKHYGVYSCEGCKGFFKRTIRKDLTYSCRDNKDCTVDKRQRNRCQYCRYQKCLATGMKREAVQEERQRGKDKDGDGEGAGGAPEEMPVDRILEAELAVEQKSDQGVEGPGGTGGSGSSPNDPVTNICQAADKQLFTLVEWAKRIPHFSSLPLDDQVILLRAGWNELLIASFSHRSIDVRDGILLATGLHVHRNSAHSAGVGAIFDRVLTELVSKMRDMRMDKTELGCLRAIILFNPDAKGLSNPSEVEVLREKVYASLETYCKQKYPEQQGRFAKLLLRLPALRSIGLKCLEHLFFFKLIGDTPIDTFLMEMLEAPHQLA
Sequence of UniProt P55735 (P55735 whole entry, looked up): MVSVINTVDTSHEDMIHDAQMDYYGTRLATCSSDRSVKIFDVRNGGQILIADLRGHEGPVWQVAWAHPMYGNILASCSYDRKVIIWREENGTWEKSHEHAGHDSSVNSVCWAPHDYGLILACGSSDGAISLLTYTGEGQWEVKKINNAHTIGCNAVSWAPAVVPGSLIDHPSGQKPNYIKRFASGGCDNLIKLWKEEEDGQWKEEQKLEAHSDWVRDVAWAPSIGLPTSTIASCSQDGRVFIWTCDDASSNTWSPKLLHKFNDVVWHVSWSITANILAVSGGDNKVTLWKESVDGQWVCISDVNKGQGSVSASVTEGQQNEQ
Sequence of UniProt O75446 (O75446 whole entry, looked up): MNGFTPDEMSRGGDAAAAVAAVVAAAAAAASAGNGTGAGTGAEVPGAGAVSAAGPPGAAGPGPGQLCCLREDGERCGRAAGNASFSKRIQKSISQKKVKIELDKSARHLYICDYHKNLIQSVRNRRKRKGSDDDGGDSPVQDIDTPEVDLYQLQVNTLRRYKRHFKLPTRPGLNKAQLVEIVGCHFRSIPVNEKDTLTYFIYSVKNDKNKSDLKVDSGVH
Sequence of UniProt P61586 (P61586 whole entry, looked up): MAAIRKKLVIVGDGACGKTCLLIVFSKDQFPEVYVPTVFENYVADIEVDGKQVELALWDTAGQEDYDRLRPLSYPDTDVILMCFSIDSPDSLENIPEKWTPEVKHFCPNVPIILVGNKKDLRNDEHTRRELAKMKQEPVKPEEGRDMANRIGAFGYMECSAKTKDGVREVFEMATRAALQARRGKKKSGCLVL

Row | Target | log2 fold change (vemurafenib) | log2 fold change [1] | log2 fold change (barasertib) | log2 fold change [2] | log2 fold change (volasertib) | log2 fold change [3] | log2 fold change [4] | log2 fold change [5] | log2 fold change (saracatinib) | log2 fold change (sotrastaurin) | log2 fold change (alvocidib) | log2 fold change (Tubastatin A) | log2 fold change [6] | log2 fold change (defactinib) | log2 fold change [7] | log2 fold change (encorafenib) | log2 fold change [8] | log2 fold change (alisertib) | log2 fold change [9] | log2 fold change (gefitinib)
1 | RBM42 (UniProt Q9BTD8) | -0.029 | 0.027 | -0.037 | 0.076 | -0.014 | -0.006 | 0.004 | -0.002 | 0.039 | -0.009 | -0.036 | -0.022 | 0.08 | 0.058 | 0.077 | 0.098 | -0.28 (active) | 0.043 | -0.062 | -0.066
2 | RELN (UniProt P78509) | 0.043 | -0.098 | 0.004 | 0.024 | -0.019 | 0.021 | -0.024 | 0.152 | 0.035 | 0.02 | 0.026 | -0.051 | -0.025 | 0.055 | -0.016 | -0.009 | -0.092 | -0.014 | 0.141 | 0.089
3 | SEC13 isoform 3 (UniProt P55735) | -0.001 | -0.004 | -0.031 | -0.013 | 0.007 | 0.003 | 0.507 (active) | -0.042 | -0.027 | -0.015 | 0.107 | 0.029 | -0.024 | -0.06 | -0.064 | 0.002 | -0.039 | 0.02 | -0.004 | 0.03
4 | RBM5 (UniProt P52756) | -0.021 | -0.018 | 0.087 | 0.013 | -0.277 | 0.064 | 0.048 | -0.012 | -0.039 | -0.03 | -0.226 | -0.059 | 0.021 | 0.01 | 0.028 | 0.044 | 0.134 | -0.035 | 0.182 | 0.18
5 | RAD50 isoform 2 (UniProt Q92878) | 0.004 | 0.013 | 0.025 | -0.011 | -0.047 | 0.039 | -0.024 | -0.024 | 0 | 0.036 | 0.023 | -0.137 | 0.008 | 0.026 | -0.04 | 0.006 | 0.108 | 0.002 | 0.001 | -0.016
6 | SAP30 (UniProt O75446) | -0.016 | 0.006 | 0.051 | 0.063 | -0.054 | – | 0.103 | -0.022 | 0.016 | -0.013 | -0.022 | – | – | -0.028 | 0.089 | -0.007 | 0.053 | 0.044 | 0.087 | -0.285
7 | SCCPDH (UniProt Q8NBX0) | -0.013 | -0.054 | 0.118 | 0.128 | 0.055 | -0.107 | -0.12 | 0.233 | -0.092 | 0.094 | -0.051 | 0.044 | 0.05 | 0.028 | 0.333 | -0.076 | 0.129 | -0.011 | 0.005 | -0.063
8 | RAB6D (UniProt Q53S08) | 0.005 | -0.033 | 0.15 | 0.289 (active) | 0.033 | -0.049 | -0.065 | 0.018 | -0.053 | -0.025 | -0.029 | 0.078 | 0.024 | 0.077 | 0.087 | 0.023 | -0.034 | -0.149 | 0.062 | 0.027
9 | RHOA (UniProt P61586) | 0.003 | -0.005 | -0.07 | 0.069 | 0.009 | 0.042 | 0.45 (active) | -0.06 | 0.009 | 0 | 0.093 | -0.078 | 0.087 | -0.029 | -0.003 | -0.042 | -0.046 | 0.072 | 0.029 | 0.078
10 | RPS18 (UniProt P62269) | 0.006 | 0.022 | -0.007 | -0.014 | 0.018 | 0.009 | -0.219 (active) | 0.063 | 0.002 | 0 | -0.057 | 0.04 | -0.021 | 0.016 | 0.025 | -0.022 | 0.054 | 0.013 | 0.001 | -0.032
11 | RAP1B (UniProt F5GZG1) | 0.025 | -0.069 | 0.043 | -0.013 | -0.015 | – | 0.471 | 0.041 | 0.094 | -0.038 | -0.118 | – | 0.01 | -0.05 | -0.104 | 0.056 | 0.124 | 0.059 | 0.002 | 0.071
12 | RAPGEF2, A0A2R8YGD3 | 0 | 0.013 | 0.144 | 0.093 | -0.015 | -0.029 | 0.325 | 0.05 | 0.01 | -0.003 | -0.241 | 0.236 (active) | 0.017 | 0.119 | 0.025 | 0.017 | 0.021 | 0.007 | -0.017 | -0.042
13 | RTTN (UniProt Q86VV8) | 0.066 | 0.011 | 0.043 | -0.101 | -0.293 | 0.099 | -0.347 | -0.316 | 0.047 | – | 0.088 | -0.242 | 0.082 | 0.401 | 0.018 | 0.069 | -0.085 | -0.002 | -0.301 | 0.049
14 | RXRB isoform 3 (UniProt P28702) | 0.028 | 0.136 | 0.106 | 0.008 | -0.125 | – | -0.008 | -0.089 | -0.048 | -0.051 | 0.008 | – | 0.126 | 0.05 | -0.003 | 0.066 | -0.042 | -0.044 | 0.073 | 0.047
15 | RCAN1 (UniProt P53805) | 0.028 | 0.061 | 0.034 | -0.022 | -0.026 | -0.06 | -0.024 | 0.041 | 0.025 | -0.056 | -0.003 | -0.118 | 0.052 | 0.006 | 0.079 | 0.065 | 0.035 | -0.02 | 0.019 | -0.038
16 | RNF168 (UniProt Q8IYW5) | 0.152 | 0.134 | 0.235 | 0.128 | -0.062 | 0.138 | 0.015 | 0.035 | -0.007 | -0.06 | 0.037 | -0.03 | 0.068 | -0.026 | -0.03 | -0.046 | -0.102 | -0.078 | -0.043 | 0.079
